Molecules are shown by their SMILES. Out of some 65,000 compounds screened, about 2,100 (3.2%) showed an effect of 50% or more. The median lay at about -52%. The full list was thinned out, with strong results kept by preference.

This test concerns Plasmodium falciparum. The experiment in a line: Screen against P. falciparum Asexual Blood Stage (ABS), at 5uM. The settings on record: tested at 5 uM. It is filed as functional, Dd2.
On to `Cc1cc(CC(=O)N2CCN(CC3CC3)[C@@H]3CS(=O)(=O)C[C@@H]32)ccc1F`, for which the INHIBITION was -75.7%.

In the case of `COc1ccc(C(=O)C2CCCN(Cc3cnn(C)c3C)C2)c(OC)c1` (centres undefined), the INHIBITION is 39.5%.

For `CC(Cn1cccn1)NCc1csc(-c2cccs2)n1` (centres undefined), the INHIBITION was -268%.

For `COc1ccccc1CCN(C)Cc1nc(N)nc(N(C)C)n1`, the INHIBITION worked out at 69.9%.

As for `COc1ccc(CN2CCNC(=O)CC2)cc1SC(F)(F)F`, the INHIBITION is 74.5%.

For `O=C(NC1CC1)[C@H]1CN(Cc2ccccc2)C[C@@H]1C(=O)c1ccccc1`, the INHIBITION was -154%.

In the case of `CC(C)c1ocnc1C(=O)N1CCC2(CC1)OCCO2`, the INHIBITION is listed as -39.3%.

With `COc1cc(OC)c(C2Nc3cc(Cl)ccc3C3=NCCN32)cc1OC` (centres undefined), the INHIBITION was determined as 81.7%.

Regarding `CC(C)(N)C(=O)N1CCCC1c1cncc(Oc2ccccc2)n1` (centres undefined), the INHIBITION is given as 78.6%.

As to `N#Cc1ccc(NC2CCN(c3ncccn3)CC2)cc1C(F)(F)F`, the INHIBITION worked out at 5.54%.

As to `Cc1nocc1C(=O)N1CCOC2(COCCN(C(C)C)C2)C1` (centres undefined), the INHIBITION was -62.3%.

`CN1CCC(c2cncc(N(C)C)n2)CC1`: the INHIBITION is -19%.

As to `Cc1cc(Cc2ccc(F)cc2)cc(C2CCCNC2)n1` (centres undefined), the INHIBITION is given as 73.9%.

Regarding `CCCc1cc(N2CCC(NCCc3ccc(O)cc3)CC2)nc(C)n1`, the INHIBITION is on record as 82.1%.

For `COCCn1cc(NC(=O)NC(C)Cc2c(F)cccc2F)cn1` (centres undefined), the INHIBITION was -151%.

As to `Cn1cc(C(=O)NCc2cncc3c2CCNC3)cn1`, the INHIBITION is -118%.

In the case of `Cc1nn(-c2ccc(C(=O)O)cc2)c2c1C(c1cccs1)SCC(=O)N2` (centres undefined), the INHIBITION is -57.4%.

Regarding `COc1ccc(CNC(Cc2ccsc2)c2ncccc2C)cc1OC` (centres undefined), the INHIBITION is recorded as 74.7%.

For the molecule `CC(C)(C)n1cc(C2=CCN(CCNC(N)=O)CC2)cn1`, the INHIBITION was -161%.

Take `c1ccc(CN2CCC3(CC2)CCN(Cc2cccnc2)C3)nc1`: the INHIBITION turned out to be 21%.

In the case of `NC(=O)C1CN(C(=O)Nc2cc(Cl)cc(Cl)c2)CCO1` (centres undefined), the INHIBITION is reported as 84.9%.

As to `Cc1c(C2SCC(=O)Nc3c2c(O)nn3C2CCCC2)cnn1C` (centres undefined), the INHIBITION is -70.4%.

With `Cc1cccc(CN2CCCC2c2cccc(Nc3nccs3)n2)c1` (centres undefined), the INHIBITION is listed as 88.1%.

As for `COCCN1CCCC12CCN(Cc1cccnc1OC)CC2`, the INHIBITION is -66.3%.

Consider `CCCN(C(=O)c1cccnc1)c1nc2c(s1)CCc1c-2cnn1C`, for which the INHIBITION is recorded as 82.4%.

As to `CCc1cc(N2CCC(NC3CN4CCC3CC4)CC2)nc(N(C)C)n1` (centres undefined), the INHIBITION turned out to be -25.1%.

Consider `COc1ccc(CCN)cc1-c1ccc(O)cc1`, for which the INHIBITION is 85.6%.

For `Cn1ccnc1CN1CC[C@H]2CO[C@H](CNc3ncccn3)[C@H]2C1`, the INHIBITION is -52.6%.

In the case of `COc1cc(CNC(C)Cn2cccn2)cc(Cl)c1OC` (centres undefined), the INHIBITION is recorded as -35.2%.

On to `Cc1cc(CN2C[C@@H]3COC[C@]3(CNC(=O)N3CCCC3)C2)no1`, for which the INHIBITION was found to be -22.5%.

For the molecule `CC(C)CN1C(=O)C2(CCCC2)NC1c1cn(C)c(=O)n(C)c1=O` (centres undefined), the INHIBITION is on record as -15.3%.

As for `O=S1(=O)N(c2ccccc2)C[C@H](O)[C@]12CCNC2`, the INHIBITION is reported as -88.5%.

As for `O=C1[C@H]2CN(Cc3ccco3)C[C@H]2CN1c1cncnc1`, the INHIBITION is -54.3%.

Regarding `Cc1ccc(-n2nnc(CC(=O)N3CCN(C4CC4)CC3)c2C)cc1`, the INHIBITION amounted to -35.9%.

Consider `Cn1nc(CN2CCCCC(N)C2)c2c(Cl)cccc21` (centres undefined), for which the INHIBITION amounted to 66.2%.

Turning to `Cc1cccc(Cc2cc(C)nc(C3CCCNC3)c2)c1` (centres undefined), the INHIBITION is 80.1%.

In the case of `COc1ccc(C[C@H]2CNCC[C@@H]2OCC2CC2)cc1`, the INHIBITION is 82.2%.

Turning to `Cc1nn(C)c(N(C)C)c1CNC(C)Cc1c(F)cccc1F` (centres undefined), the INHIBITION is recorded as -5.23%.

With `Cn1cc(CN2CCCC(CCc3ccc(F)cc3)C2)cn1` (centres undefined), the INHIBITION was 74.7%.

With `C[C@@H]1CN(Cc2cccnc2)C[C@]1(C)O`, the INHIBITION is given as -61.6%.

`Cc1ccc2c(c1)CN(C(=O)c1cccs1)C(CN(C)C)CO2` (centres undefined): the INHIBITION was 77.3%.

Take `COCCNC(=O)[C@@]12CCO[C@@H]1CCN(Cc1ccncc1)C2`: the INHIBITION is recorded as -51.1%.

For `COc1ccc(NC(=O)Nc2cnc(N3CCN(C)CC3)nc2)cc1Cl`, the INHIBITION is given as 87.9%.

For the molecule `CCN(CC)C[C@H]1CN2CC[C@H]1C[C@@H]2CNC(=O)Nc1ccsc1`, the INHIBITION was found to be 8.11%.

For `CCN1CCN(c2cncc(Cl)n2)CC1`, the INHIBITION is recorded as -13.6%.

Turning to `CN(Cc1ccccc1)c1ncccc1CNC1CN2CCC1CC2` (centres undefined), the INHIBITION is recorded as 62.6%.

On to `CC(C)CCN1C[C@@H]2C[C@H](C(=O)Nc3cccnc3)[C@H](C1)O2`, for which the INHIBITION was -112%.

For the molecule `CS(=O)(=O)N1C[C@@H]2CC[C@H]1CN(Cc1ccncc1)C2`, the INHIBITION was -82.5%.

For the molecule `COc1cc(CNCC(O)c2ccc(C)cc2)cc2c1OCCO2` (centres undefined), the INHIBITION is listed as 48.2%.

In the case of `Cc1[nH]c2c(C)cccc2c1CC(=O)N(C)CCN(C)C`, the INHIBITION is recorded as 46.3%.

Turning to `CCN1C(=O)C2(CCCCC2)NC12CCSCC2`, the INHIBITION is listed as -40%.

For `c1ccc(CO[C@@H]2CN(Cc3cccnc3)[C@@H]3COC[C@@H]32)nc1`, the INHIBITION is listed as -165%.

Consider `O=C1CC2(CCCNC2)C(=O)N1Cc1ccccc1` (centres undefined), for which the INHIBITION was -15.7%.

As for `CN(C)C[C@H]1C[C@@H]2CN(Cc3ccoc3)C[C@@H]2O1`, the INHIBITION amounted to 20.7%.

For the origin of these results see ChEMBL document CHEMBL4513216, “Probing the Open Global Health Chemical Diversity Library for Multistage-Active Starting Points for Next-Generation Antimalarials” (ACS Infect Dis, 2020).
